# PNC inhibitor: perinucleolar compartment assembly inhibition | PC3M PTB-GFP, PNC prevalence imaging, 16 h; hits give low values | activity change (PNC), negative = inhibition, % at 10 µM | hit rate 3.1% among 140,000 | AID 2417;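 active means readout at or below -70, meaning at least 70% loss of cells showing the perinucleolar compartment, a nuclear body marking cancer cells; inconclusive means readout between -30 and a set limit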;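 further: plate controls were DMSO wells for no effect and camptothecin positive control wells for full effect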
#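 PC3M cells stably expressing PTB-GFP, 750–1000 cells/well, treated 16 h at 37 °C with compound (23 nl of library stock), in duplicate. After paraformaldehyde fixation and Hoechst stain, imaged at 20x; PNC prevalence scored by image analysis.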
# 12-hLO inh: blocks human 12-lipoxygenase activity; P18054; purified 12-hLO, xylenol orange hydroperoxide absorbance; Potency, µM (top dose mostly 57.1 µM), without a hit: at the top dose activity change, negative = inhibition, most hits filed as inhibitors; hit rate 0.12% among 150,000; active means well fitted inhibition curve with a large enough effect; inconclusive means small, poorly fitted or top-dose-only effect; further: potency means the concentration at half of the fitted maximal effect; nearly all actives have a fitted effect of over 55% in size
#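 Purified human 12hLO (150 nM), preincubated 15 min with compound, then 40 uM arachidonic acid for 30 min, room temperature, Hepes pH 7.0 with 0.01% Triton X-100. Hydroperoxide detected by ferrous iron/xylenol orange; 573/405 nm absorbance ratio gives reaction progress.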
# ALDH1A1 block: ALDH1A1 (human) enzyme inhibition; hit rate 7.3% among 220,000; AID 1030; P00352; Potency, µM (highest dose often 75.3 µM), inactives show at the highest dose activity, negative = inhibition, most hits filed as inhibitors; Purified ALDH1A1, NADH fluorescence, propionaldehyde substrate;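 further: potency means the concentration at half of the fitted maximal effect; plate controls were no enzyme wells and a reference inhibitor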
# Target sequence (P00352 whole entry, looked up): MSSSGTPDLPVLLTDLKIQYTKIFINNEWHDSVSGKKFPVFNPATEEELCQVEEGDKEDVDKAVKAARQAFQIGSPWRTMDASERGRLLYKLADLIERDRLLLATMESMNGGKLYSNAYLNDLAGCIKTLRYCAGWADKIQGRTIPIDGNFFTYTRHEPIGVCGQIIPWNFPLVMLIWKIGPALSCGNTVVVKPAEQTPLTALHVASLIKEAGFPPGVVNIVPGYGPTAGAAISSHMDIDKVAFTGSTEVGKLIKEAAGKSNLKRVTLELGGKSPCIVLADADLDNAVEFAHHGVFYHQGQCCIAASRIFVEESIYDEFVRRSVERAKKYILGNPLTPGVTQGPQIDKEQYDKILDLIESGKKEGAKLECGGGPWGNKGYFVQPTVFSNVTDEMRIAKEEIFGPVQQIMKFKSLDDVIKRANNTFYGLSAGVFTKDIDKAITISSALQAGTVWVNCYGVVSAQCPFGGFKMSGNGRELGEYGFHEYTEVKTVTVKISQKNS
# Lamin A splicing: LMNA splicing modulation; HeLa LMNA splicing GFP/RFP minigene ratio, 48 h; Potency, µM (titrated, usually from 46.1 µM), inactives show at the top dose ratio change, negative = inhibition, most hits filed as inhibitors; hit rate 0.01% among 200,000; active means well fitted inhibition curve with a large enough effect in the signal ratio, with a control signal flat, not every such curve was filed as active; inconclusive means small, poorly fitted or top-dose-only effect, or effect the other way, or a change in a side signal; the % refers to the signal ratio; further: potency means the concentration at half of the fitted maximal effect
#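 S3 HeLa cells stably expressing lamin A-EGFP splicing minigene plus DsRed2, 600 cells/well, 48 h compound exposure at 37C. Laser-scanning cytometry; analysed as GFP (500-530 nm)/RFP (575-640 nm) total intensity ratio; 0.5% DMSO vehicle.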
# HPGD block: HPGD (human) dehydrogenase inhibition; purified HPGD, NADH fluorescence kinetic, PGE2 substrate; hit rate 4.3% among 150,000; P15428; Potency, µM, for inactives: at the highest dose activity change, negative = inhibition, usual class: inhibitors; further: potency means the concentration at half of the fitted maximal effect
#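 NADH formation kinetics: reaction with 30 uM PGE2 and 1 mM NAD+ (final), 20 nM enzyme, Tris-HCl pH 8 with Tween 20, after 15 min compound preincubation at room temperature. Fluorescence change, last versus first of five reads.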
# * hit, by the source's call; ? = inconclusive; / = no result given; [ ] = remark or other dose. An excerpt weighted towards active compounds, which were near 10% of everything screened. Unless noted, the call rests on the fitted dose curve; in most records, active means well fitted inhibition curve with a large enough effect (not every such curve was filed as active); inconclusive means small, poorly fitted or top-dose-only effect, or another doubt; inactive means no such curve, though single readings can be large or run the other way. Unless noted, on the % scale 0 is the no-effect control and ±100 the full control effect.
SMILES,PNC inhibitor,12-hLO inh,ALDH1A1 block,Lamin A splicing,HPGD block
O=c1[nH]c(/C(Cl)=C/c2cc(Cl)ccc2O)nc2cc(Cl)ccc12,8.0,-10.2%,6.8%,?,8.91µM*
Nc1ccc(N2CCN(c3ccc(F)cc3)CC2)cc1,/,/,22.4µM*,?,/
CC(C)NC(=O)N1CCC2(CC1)CCN(C(=O)c1ccco1)CC2,/,4.3%,?,/,-0.2%
C=C1C(=O)O[C@@H]2[C@H]3O[C@]3(C)CCC=C(C)CC[C@@H]12,/,-1.0%,20µM*,?,-4.5%
C/C(CCC(=O)O)=N/Nc1ccc([N+](=O)[O-])cc1[N+](=O)[O-],-86.9*,-27.1%,-7.9%,2.4%,-11.1%
O=C(O)C1=CC(O)[C@@H](O)C(O)C1 (stereo partly specified),/,-3.9%,20.3%,-6.3%,-5.9%
Cc1ccc(-n2c(SCC3CCCCO3)nnc2-c2ccco2)cc1 (stereo unspecified),33.1,-5.4%,?,0.9%,15.8µM*
Cc1nn(Cc2ccc(Cl)cc2)c(C)c1NC(=O)c1ccc([N+](=O)[O-])cc1,-83.9*,1.9%,3.9%,?,/
O=C(Cn1cnc2ccccc21)OCC(=O)N1CCc2ccccc2C1,7.8,-4.3%,28.2µM*,2.0%,-14.0%
Cc1nn(C)c(Sc2ccccc2N)c1[N+](=O)[O-],/,/,3.98µM*,/,/
O=C(CSCc1cnn(-c2ccccc2)c1-n1cccc1)NCc1ccc2c(c1)OCO2,-100.0*,-11.8%,?,?,-12.6%
COC(=O)c1ccc(OC(=O)CS(=O)c2ccccc2[N+](=O)[O-])cc1 (stereo unspecified),/,/,-1.3%,/,/
COc1ccc2[nH]c3c(=O)n(CCCCC(=O)N4CCCC4)c(=S)[nH]c3c2c1,?,-8.2%,-7.2%,-2.3%,4.47µM*
Cc1nn(-c2ccccc2)c(C)c1C(=O)NCc1cccs1,12.3,1.2%,4.1%,0.4%,?
CC(C)C(C(=O)O)N1CCS(=O)(=O)CC1 (stereo unspecified),/,/,6.1%,/,/
COc1cc(/C=C/C(=O)OCC(=O)NC(=O)NC23CC4CC(CC(C4)C2)C3)ccc1OCC#N,?,-1.4%,-5.9%,-4.8%,?
Cc1nn(-c2ccccc2C(=O)O)c(=O)c2ccccc12,4.4,10.5%,-1.8%,-1.1%,-5.7%
CCn1nc(C)c2c(-c3ccccc3)cc(=O)n(C(C)C(=O)NCc3ccc(C)cc3)c21 (stereo unspecified),/,/,/,-14.1%[46 µM],/
Cc1ccc(S(=O)(=O)C(CNS(=O)(=O)c2ccc(F)c(C)c2)c2cccs2)cc1 (stereo unspecified),/,/,/,11.8%[46 µM],/
O=S(=O)(c1ccc(Cl)cc1)N1c2ccccc2Oc2nc3ccccc3nc21,-23.7,-3.3%,25.1µM*,-11.7%,-12.7%
CCc1ccccc1N(C1=NCCCS1)S(=O)(=O)c1ccc(C(C)(C)C)cc1,?,3.9%,0.794µM*,?,-16.9%
Cn1cc(Cl)c(C(=O)NNC(=S)NC2CCCCC2)n1,-109.0*,-0.1%,5.2%,4.8%,-1.8%
Cc1ccc([S+](=O)([O-])N(c2ccccc2)[S+](=O)([O-])C(F)(F)F)cc1,/,/,5.7%,/,-3.5%
O=C(Nc1ncc(Cc2ccc(SC(F)F)cc2)s1)c1ccc(OC(F)F)cc1,-85.6*,2.5%,?,?,-29.1%
Cc1ccc(S(=O)(=O)CCC(=O)O)cc1C,-27.4,-3.7%,8.91µM*,-0.4%,-2.3%
SMILES,PNC inhibitor,12-hLO inh,ALDH1A1 block,Lamin A splicing,HPGD block
O=[N+]([O-])c1cccc(-c2n[nH]c(=S)n2Cc2ccccc2)c1,-12.0,-2.9%,?,?,25.1µM*
Fc1cccc(Cc2noc(CN3CCCN(C4Cc5ccccc5C4)CC3)n2)c1,/,/,3.55µM*,/,/
CC(=O)c1ccc(NC2=C(N3CCOCC3)C(=O)c3ccccc3C2=O)cc1,17.2,-12.0%,?,-5.8%,-1.1%
Cc1ccc(CNC(=O)c2c(-c3ccccc3Cl)noc2C)o1,/,/,/,2.4%[46 µM],/
Cn1cc(-c2nc3cnc(N4CCOCC4)nc3n(CCC#N)c2=O)c2ccccc21,/,/,13.9%,?,/
Cc1cc(C)c(S(=O)(=O)NCC23C=CC(O2)C2C(=O)N(c4ccccc4)C(=O)C23)c(C)c1 (stereo unspecified),87.4,-4.1%,2.51µM*,-2.4%,35.5µM*
